Screening data from PubChem.
Most compounds without a hit are left out; they make up all but 2.6% or so of the library.
TLR9-MyD88 inh = blocks human TLR9 binding to MyD88. Q9NR96+Q99836. CHO BLA complementation TLR9-MyD88, CCF4 FRET ratio. inhibition, % at 4.98 µM. 340,000 tested, 0.21% active;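 active = inhibition above the mean over all tested compounds plus 3 SD, cut at about 21% in these data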
TLR4-MyD88 BLA = TLR4-MyD88 interaction inhibition in cells | O00206+Q99836 | 200,000 tested, 0.18% active | HeLa CL3-4 TLR4/MyD88 BLA complementation, FRET ratio | inhibition, % at 8.4 µM; in the data active = inhibition above about 25%
NOD2 RIPK2 PPI = NOD2-RIPK2 protein interaction inhibition. O43353. CHO BLA complementation NOD2-RIPK2, CCF4 ratio. inhibition, % at 4.98 µM. 360,000 tested, 0.38% active. AID 624267; in the data active = inhibition above about 21%
Target sequence (O43353 whole entry, looked up): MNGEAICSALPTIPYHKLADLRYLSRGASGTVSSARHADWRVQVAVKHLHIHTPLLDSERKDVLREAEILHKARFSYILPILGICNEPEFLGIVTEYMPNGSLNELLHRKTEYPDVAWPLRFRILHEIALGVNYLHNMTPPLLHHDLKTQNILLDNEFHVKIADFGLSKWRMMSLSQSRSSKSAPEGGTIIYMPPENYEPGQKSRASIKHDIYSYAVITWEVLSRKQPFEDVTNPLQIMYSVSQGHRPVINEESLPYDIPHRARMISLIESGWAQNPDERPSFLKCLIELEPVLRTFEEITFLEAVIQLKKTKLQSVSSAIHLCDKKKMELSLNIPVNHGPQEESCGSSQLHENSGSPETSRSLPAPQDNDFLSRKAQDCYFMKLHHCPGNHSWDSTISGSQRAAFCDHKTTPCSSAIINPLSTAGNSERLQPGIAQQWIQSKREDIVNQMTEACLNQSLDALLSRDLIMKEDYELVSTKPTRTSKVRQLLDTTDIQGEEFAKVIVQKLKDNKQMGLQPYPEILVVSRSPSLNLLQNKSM
PRMT1 FP inh = inhibitors of human PRMT1; Q99873; recombinant PRMT1, activity-based probe fluorescence polarization; inhibition, % at 2.79 µM; 370,000 tested, 1.3% active;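 active = inhibition above about 21% made by adding two undisclosed values, limit read from the data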
ABHD5 PLIN5 PPI = inhibitors of human ABHD5-perilipin-5 interaction; Q00G26+Q8WTS1; Split G. princeps luciferase complementation, luminescence, 4 h; inhibition, % at 4 µM; 360,000 tested, 0.78% active;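 active = inhibition above the mean inhibition across every tested compound plus 3 SD, cut at about 22% in these data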
Granule exo inh = blocks lytic granule exocytosis; TALL-104 LAMP-1 surface exposure, flow cytometry; cells stimulated with thapsigargin and PMA; inhibition, % at 10 µM; 360,000 tested, 0.66% active;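 active = inhibition above about 55%, limit read from the data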
Hits are given with their value; - = inactive; . = no result given.

SMILES | TLR9-MyD88 inh | TLR4-MyD88 BLA | NOD2 RIPK2 PPI | PRMT1 FP inh | ABHD5 PLIN5 PPI | Granule exo inh
NC(=S)N=Nc1c(O)n(CCCl)c2ccc(Cl)cc12 | - | - | - | - | - | 57
COc1cc(NC(=S)N2CCCC(CO)C2)cc(OC)c1 (configuration not stated) | - | - | - | 21 | - | -
CC(C)(C)OC(=O)NC(Cc1ccccc1)C1CC(C#N)C(=O)O1 (configuration not stated) | . | . | . | - | . | .
COCCn1c(SCC(=O)c2ccccc2)nc2ccccc2c1=O | . | - | - | - | - | -
CN(C)Cc1c(C(=O)N/N=C/c2ccccc2OCc2c(F)cccc2Cl)nnn1-c1nonc1N | - | . | - | - | - | 95
Cn1c(=O)c2ccccc2n2c(CCl)nnc12 | - | . | - | - | 23 | -
CN(C)Cc1c(O)ccc2ccccc12 | - | . | - | - | - | -
CN(NC(=O)C(=O)NCc1ccco1)C(=O)NC1CCCCC1 | . | . | . | - | . | .
C=C(C)CSc1nnc(-c2cc(-c3ccc(OC)cc3)n[nH]2)n1N | . | . | . | - | . | .
COc1ccc(C=CC(=O)c2c(N)n(C)c(=O)n(C)c2=O)cc1 | . | . | . | - | . | .
CC1CC(=O)C(C(C2=C(O)CC(C)CC2=O)c2ccccc2)=C(O)C1 (configuration not stated) | - | . | - | - | 23 | -
O=C(c1cc(-c2ccco2)nn1-c1cccc(Cl)c1)N1CCCCC1 | - | - | - | - | 48 | -
COc1ccc(NC(=O)OC[C@@H]2CSCCS(=O)(=O)N2)cc1 | . | . | . | - | . | .
Cc1cc(C)c2c(c1)NC(C(=O)O)C1CC=CC21 (configuration not stated) | - | . | - | 32 | - | -
CCC1CCc2c(sc(NC(=O)c3cnccn3)c2C(N)=O)C1 (configuration not stated) | - | . | - | 24 | - | -
CC(=O)N(C)c1ccc(NC(=S)NC(=O)/C=C/c2ccco2)cc1 | - | . | - | - | - | -
Cc1ccc(NC(=O)CN(C)Cc2c(O)ccc3ccccc23)cc1 | . | . | . | 21.3 | . | .
COc1ccc(NC(=O)CSc2nnc(C)c3ccccc23)cc1 | - | . | - | - | - | -
COCCn1nnnc1CN(Cc1ccco1)Cc1cc2cc3c(cc2[nH]c1=O)OCO3 | - | - | - | - | 22 | -
CCn1nccc1NC(=O)c1csc([C@@H]2O[C@H](CO)[C@H](O)[C@H](O)[C@H]2O)n1 | . | . | - | - | - | -
CC(=O)Nc1ccc(N/C=C(\C=O)c2nc3ccccc3o2)cc1 | - | - | - | - | - | -
COc1ccc(N2C(=O)CC(N3CCN(c4ccccc4F)CC3)C2=O)cc1 (configuration not stated) | - | - | - | - | - | -
Cc1ccc(C(=O)N/C(=C\c2ccc(-c3ccccc3[N+](=O)[O-])o2)C(=O)NCCN(C)C)cc1 | - | . | - | - | - | -
CCN1/C(=C/c2ccc3cc(C)ccc3[n+]2CC)Sc2ccc3sccc3c21 | - | . | - | . | - | 74
COc1ccc(C(=O)c2coc3c2C(=O)C(=O)c2ccccc2-3)cc1 | - | . | - | - | - | 98
SMILES | TLR9-MyD88 inh | TLR4-MyD88 BLA | NOD2 RIPK2 PPI | PRMT1 FP inh | ABHD5 PLIN5 PPI | Granule exo inh
CN(CCO)c1cccc2c1S(=O)(=O)N(Cc1cn(Cc3cccc(C(F)(F)F)c3)nn1)Cc1ccccc1O2 | . | . | . | - | . | .
NC(=S)N/N=C\c1c2ccccc2cc2ccccc12 | - | - | - | - | - | 65
Cc1ccc(OCC(=O)c2cc(C)c(C)cc2C)c([N+](=O)[O-])n1 | - | - | - | 24 | - | -
Cc1cccc(NC(=S)Nc2cccc(C)n2)n1 | - | . | - | - | - | 72.6
O=C1/C(=C/c2ccc(C(=O)O)cc2)CCC/C1=C\c1ccc(C(=O)O)cc1 | - | - | - | - | - | -
Cc1cc2c(nc1C)CCCN2Cc1ccccn1 | . | . | . | - | . | .
CCn1c(C)cc(/C=C2\NC(=O)N(CC(=O)Nc3cccc(C)c3)C2=O)c1C | - | - | - | - | - | -
COc1ccccc1CN(C)C(=O)c1ccc2c(c1)NC(=O)CS2 | - | - | - | - | - | -
CC1CC(C)CN(C(=O)Cn2nnc(-c3ccccc3)n2)C1 (configuration not stated) | - | . | - | - | - | -
Cc1nnc(SCC2=C(C(=O)O)N3C(=O)C(NC(=O)Cn4cnnn4)C3SC2)s1 (configuration not stated) | - | . | - | - | - | -
N#CC1=C2SCN(Cc3ccco3)CN2C(=O)CC1c1cccc2ccccc12 (configuration not stated) | - | - | - | 30 | - | -
Brc1ccc(CSc2nccn2-c2ccccc2)cc1 | - | - | 22 | - | - | -
CCCn1c(C)cc(C(=O)COc2ccc(C)nc2[N+](=O)[O-])c1C | - | - | - | - | - | -
O=C(NCc1ccccc1)[C@H]1CCCN1C(=O)[C@H]1CCCN1C(=O)c1ccc(Cl)cc1 | . | . | . | - | . | .
COc1ccc(C(=O)COC(=O)Cn2cnc3ccccc3c2=O)c(OC)c1 | - | . | - | - | - | -
C=CCCC1CN(Cc2ccc(OC)cc2)S(=O)(=O)c2c(cccc2N(C)S(=O)(=O)c2ccc(C)cc2)O1 (configuration not stated) | . | . | . | - | . | .
Cc1cc2c(SCC(=O)Nc3cccc(O)c3)ncnc2s1 | - | . | - | 34 | - | -
NC1=NC(=O)/C(=C\c2ccco2)S1 | - | . | - | 63 | - | -
O=C1CC(=O)N(Cc2ccco2)C(=O)N1 | - | - | - | 22 | - | -
CN/S(=N/S(=O)(=O)c1ccccc1)c1ccc(C)cc1 (configuration not stated) | - | - | - | - | - | -
CC(C)(C)S(=O)N1Cc2cc(C(=O)NCc3ccc4c(c3)OCO4)nc(-c3cccc(-c4cc5ccccc5o4)c3)c2[C@@H]1CCO (some centres not stated) | . | . | - | - | 24 | -
Cc1ccccc1NC(=O)c1cccc(N2C(=O)C3C4CC(C(Br)C4Br)C3C2=O)c1 (configuration not stated) | - | . | - | - | - | -
